Screen size: about 300,000 compounds; about 37,000 (12%) were called active. No stated cut-off is given here; in the data, active means max response mostly above about 13% (no sharp cut-off); inactive means mostly below about 14%. What follows is part of a selection rich in actives, with near analogues and random picks from the rest.

A short description of this test: Cycloheximide Counterscreen for Small Molecule Inhibitors of Shiga Toxin. Further: read at 38.3 µM for the half of the compounds with a filed dose; 0% is about no effect. The settings on record: cell reporter, cycloheximide protein synthesis inhibition counterscreen; stronger effect = higher value. A general note: A counterscreen serves to expose hits that act by an unwanted route or on another target.
For the compound `O=C1COc2ccc(NC(=O)N3CCN(c4ccc(F)cc4)CC3)cc2N1`, the max response is -3.27% (inactive).

For the compound `CN(C)/C(CN1CCCCC1)=C1\N=C(c2ccccc2)OC1=O`, the max response is -3.11% (inactive).

With `O=C(CN1CCN(C(=S)NC2CCCC2)CC1)Nc1ccc(Oc2ccccc2)cc1`, the max response was -0.686% (inactive).

As to `O=C(O)c1ccc(NC(=O)C2CCCCC2)cc1`, the max response was -1.35% (inactive).

For `COc1ccc2nc(NC(=O)[C@@H]3CCCN3C(=O)c3cccs3)sc2c1`, the max response was 15.2% (active).

As for `Cc1ccc(S(=O)Cc2ccc(C(=O)N3CCN(C4CCCCC4)CC3)o2)cc1` (stereo unspecified), the max response was 0.779% (inactive).

On to `Cc1cc(C)n2nc(CNS(=O)(=O)c3c(F)c(F)c(F)c(F)c3F)nc2n1`, for which the max response was 1.02% (inactive).

Turning to `Nc1nc(-c2ccccc2)cc(-c2ccccc2)n1`, the max response was 21% (active).

As for `O=C(NCc1ccco1)C(=O)c1cn(CC(=O)N2CCCCCC2)c2ccccc12`, the max response is 2.39% (inactive).

`CS(=O)(=O)N1CCc2cc(C(=O)Nc3ccccc3)ccc21`: the max response was -1.85% (inactive).

Consider `N#Cc1ccc(CSc2nnc3ccccn23)cc1`, for which the max response is 5.39% (inactive).

On to `CN(c1ccccc1)S(=O)(=O)c1ccc(NC(=O)COc2ccccc2)cc1`, for which the max response was -1.66% (inactive).

On to `COc1ccc(OC)c(NC(=O)c2cccc(S(=O)(=O)N3CCN(C(C)=O)CC3)c2)c1`, for which the max response was -2.4% (inactive).

Turning to `COc1cc(C(=O)NCC2(c3ccccc3)CCCC2)ccc1OC(C)C`, the max response is -3% (inactive).

Take `COc1ccc(C(=O)NC(=S)NC2CCCCC2)cc1`: the max response was 72.8% (active).

On to `Cc1cc(C)nc(NC(=O)C(C)N2C(=O)c3ccccc3C2=O)n1` (stereo unspecified), for which the max response is -0.537% (inactive).

In the case of `O=C(NCc1ccccn1)c1ccc2nc(-c3ccco3)c(-c3ccco3)nc2c1`, the max response was 0.719% (inactive).

With `CC[C@]1(c2ccccc2OC)C(=O)N(C(=O)OC)N1C(=O)OC`, the max response was 29.1% (active).

For `CCOc1ccc(CN2CCN(CCCc3ccccc3)C(CCO)C2)cc1` (stereo unspecified), the max response is -3% (inactive).

Take `Brc1ccc2nc(N3CCCC3)sc2c1`: the max response is 38.8% (active).

`COc1cccc(Nc2nnc(SCC(=O)N3CC(C)OC(C)C3)s2)c1` (stereo unspecified): the max response is 6% (inactive).

For the compound `CCN(CC)CCNc1nc(-c2ccc(OC(F)F)cc2)c(C)s1`, the max response was -2.43% (inactive).

As for `COC(=O)CSc1nnc(NC(=O)CCc2ccccc2)s1`, the max response is 14% (inactive).

`O=S(=O)(c1cc(Cl)ccc1Cl)N1CCN(Cc2ccco2)CC1`: the max response was -2.5% (inactive).

With `O=C(NCc1ccco1)c1nc(-c2ccccc2)n(-c2ccccc2)n1`, the max response is -1.99% (inactive).

As for `C=CCN1C(=O)C(O)(CC(=O)c2ccc(Cl)cc2)c2ccccc21` (stereo unspecified), the max response is -1.68% (inactive).

As to `COC(=O)c1ccc(C2C3=C(Nc4nnnn42)c2ccccc2OC3)cc1` (stereo unspecified), the max response was 17.4% (active).

`COc1ccc(O)c(/C=N/N=C/c2cccc([N+](=O)[O-])c2)c1`: the max response is -1.21% (inactive).

`Cc1ccc2cc(/C=N/NC(=O)[C@@H]3CCCN3)c(Cl)nc2c1`: the max response was 12.2% (inactive).

Take `Cc1ccc(NC(=O)Cn2cccc2C2=NC(c3ccccc3)CO2)c(C)c1` (stereo unspecified): the max response is -4.36% (inactive).

For `O=[N+]([O-])c1ccccc1NCc1ccccc1Cl`, the max response was 0.768% (inactive).

For `CC(=O)Nc1ccc(NC(=O)C2CCCN2S(=O)(=O)c2cccc(C(F)(F)F)c2)cc1` (stereo unspecified), the max response is 0.889% (inactive).

`CCCN1C2=C(C(=O)CCC2)C(c2ccc(O)c(Br)c2)C2=C1CCCC2=O`: the max response is -1.08% (inactive).

In the case of `Cc1nc2ccccc2nc(C)c1=NOCc1ccc(Cl)cc1Cl`, the max response was 39.1% (active).

Take `CCN(CC)C(=O)Oc1ccc(Br)cc1C(=O)Nc1ccc(F)c(Cl)c1`: the max response was 11% (inactive).

Regarding `CN(Cc1ccccc1)c1nc2c(c(=O)[nH]c(=O)n2C)n1CCSc1nc2ccccc2[nH]1`, the max response was 0.491% (inactive).

`CCc1ccccc1NC(=O)CN(c1ccc(OC)cc1OC)S(=O)(=O)c1ccccc1[N+](=O)[O-]`: the max response is 10.7% (inactive).

In the case of `CCOC(=O)c1c(NC(=S)NC(=O)/C=C/c2cccs2)sc(C)c1C`, the max response is -0.873% (inactive).

Take `CN1C(CC(=O)Nc2ccc(Br)cc2)c2ccccc2CC1(C)C` (stereo unspecified): the max response was 7.55% (inactive).

For the compound `COc1ccccc1CNS(=O)(=O)c1c(C)[nH]c(C)c1C(=O)N1CCCCC1`, the max response is 11% (inactive).

With `COc1ccc(NC(=O)C/C(C)=N/NC(=O)c2cnccn2)cc1Cl`, the max response was 53.7% (active).

Consider `O=C(Cc1ccccc1F)NC1CCSc2ccccc21` (stereo unspecified), for which the max response is -2.13% (inactive).

Regarding `CC(Oc1cccc(NC(=O)c2cccs2)c1)C(=O)c1ccccc1` (stereo unspecified), the max response was 19.5% (active).

For `Cc1ccc(C(=O)/C=C/Nc2ccc(S(=O)(=O)Nc3onc(C)c3C)cc2)cc1`, the max response was 48.2% (active).

Regarding `O=C(Nc1ccc(NC(=O)c2ccco2)c(Cl)c1)c1cccc([N+](=O)[O-])c1`, the max response was 5.37% (inactive).

In the case of `COc1ccc(Cn2c(=O)sc3ccccc32)cc1OC`, the max response is -0.76% (inactive).

Consider `CC(=O)Nc1ccc(S(=O)(=O)NCC2CCC(C(=O)NCCc3ccccc3)CC2)cc1` (stereo unspecified), for which the max response was -1.06% (inactive).

Consider `O=C(N/N=C/c1ccco1)c1ccc(NC(=O)C2CC2)cc1`, for which the max response was 2.6% (inactive).

In the case of `COc1ccc(N2C(=O)C3C(C2=O)C(C(=O)c2ccccc2)N2CCCC32)cc1` (stereo unspecified), the max response was 2.35% (inactive).

Consider `O=C(Nc1ccc(-c2cscn2)cc1)C1CCCN(Cc2ccc(CO)o2)C1` (stereo unspecified), for which the max response was 10.2% (inactive).

Turning to `COc1cc(OC)cc(C(=O)NCCCn2ccnc2)c1`, the max response was -2.01% (inactive).

Regarding `O=C(/C=C\NCC(=O)c1ccccc1)c1ccccc1`, the max response is 35.9% (active).

For `Cc1ccc2c(c1)C(c1ccccc1)N(C(=O)c1ccc(F)cc1)CC(=O)N2` (stereo unspecified), the max response is -3.35% (inactive).

Regarding `CCc1cccc(C)c1N1C(=O)CN(Cc2ccccc2)C1=S`, the max response was -2.45% (inactive).

`CCOC(=O)c1ccc(N/C(=N/S(=O)(=O)c2ccccc2)c2ccccc2)cc1`: the max response is 10.2% (inactive).

With `Cc1ccccc1NC(=S)NNC(=O)c1cccc(Br)c1`, the max response was 17.3% (active).

For the compound `N#Cc1c(NC(=O)C2CC(Cl)=CCC2C(=O)O)sc2c1CCCCC2` (stereo unspecified), the max response was -1.59% (inactive).

For `O=C(Nc1cccnc1)c1cccc(S(=O)(=O)N2CCCC2)c1`, the max response was 3.36% (inactive).

With `COc1cc(C(=O)NC(=S)NCc2ccco2)cc(OC)c1OC`, the max response was 2.82% (inactive).

On to `COc1ccc(S(=O)(=O)Nc2ccc3c(c2)OCO3)cc1Cl`, for which the max response is 1.12% (inactive).

For the compound `Cc1ccc(C(=O)Cn2cc([N+](=O)[O-])nc2C)cc1`, the max response was -1.83% (inactive).

(Values after PubChem BioAssay AID2314 (National Center for Advancing Translational Sciences (NCATS), 2010).)
